Measurements: PubChem BioAssay (EPA / NIEHS)
The source made the active and inactive calls. The calls were made as follows: active = hit-call score of the fitted dose curve at least 0.9, where 1 is the maximum; inactive = score below 0.9.

Each compound was assayed on growth arrest and DNA damage 45 (GADD45A), GADD45A (gene 1647) (assay: LTEA_HepaRG_GADD45A: Life Technologies and Expression Analysis (LTEA) Assay for growth arrest and DNA damage 45 (GADD45A) using HepaRG (AID 2283458)). Conditions: mRNA level, 48 h; actives raise or lower the signal.
Description: LTEA_HepaRG is a cell based, multiplexed-readout assay that uses HepaRG, a human liver cell line, with measurements taken at 48 hours after chemical dosing on a 96-well plate.LTEA_HepaRG_GADD45A is one of 102 assay component(s) measured in the LTEA HepaRG cell culture assay. It is a marker of Oxidative Stress.Data from the assay component LTEA_HepaRG_GADD45A was analyzed into 1 endpoint. This assay endpoint, LTEA_HepaRG_GADD45A, was analyzed with bidirectional fitting relative to DMSO as the negative control and baseline of activity. Using a type of inducible reporter, measures of mRNA induction for gain or loss-of-signal activity can be used to understand regulation of transcription factor activity. To generalize the intended target to other relatable targets, this assay endpoint is annotated to the cell cycle intended target family, where the subfamily is Oxidative Stress.
A total of 1060 chemcials from the ToxCast library were tested in eight-point concentration-response experiments. Cell culture and cytotoxicity assays were conducted at Thermo Fisher Scientific's Custom Services facility (Madison, WI). A single lot of human HepaRG cells (Thermo Fisher Scientific, Frederick, MD) was used for the cell culture experiments. 96-well format collagen type I coated plates of human HepaRG cells were prepared using established methods. Briefly, cryopreserved HepaRG cells were thawed, plated at a density of approximately 100,000 cells/well in HepaRG Thaw, Plate, and General Purpose media (HPRG770, Thermo Fisher Scientific), and incubated for 48 hours. 0.5% DMSO was selected as vehicle control to balance the requisite need of DMSO in HepaRG cultures to maintain differentiation (for example, baseline metabolism, proportions of hepatocytes vs. cholangiocytes), while enabling further hepatic receptor pathway activation (for example, PXR and CAR) in response to chemical exposure. 48 hours after plating, the culture medium was replaced with HepaRG Serum-Free Incudtion Media. Cells were exposed to each test chemical in duplicate and maintained in CO2 incubators for another 48 hours. Chemical plates were thawed to room temperature and 200x concentrations of treatment groups were prepared. 8-point conentration-reponse curves were made with the highest exposure at 100 uM, followed by half-log dilutions, all in 0.5% DMSO. Each test plate contained variouse controls, induction positive controls (1mM phenobarbital), cytotoxicity positive controls ([…] aflatoxin B1), vehicle controls (0.5% DMSO), and total lysis controls (0.5% DMSO). Cell morphology images were taken using an Essen IncuCyte FLR automated microscope, with six 96-well plates imaged in about 24 minutes. Images were captured and exported and JPEG files. Spent culture media was transfered to black-well plates for the LDH assay, and remaining media was sorted at -80 C for later use. Cells were treated with RLT buffer and frozen until shipped for gene expression analysis. Total RNA was isolated from the cell suspension in 75 uL of Buffer RLT (Qiagen, Germantown, MD 20874) by Quintiles/Expression Analysis (Durham, NC) using a custom isolation procedure. Total RNA from each plate well was transferred to a preamplification plate. Fluidigm's 96.96 Dynamic ArrayTM (Fluidigm, Amsterdam, the Netherlands) technology was used for gene expression analyses by quantitative reverse transcription polymerase chain reaction (qRT-PCR, performed by Quintiles/Expression Analysis, Durham, NC)89. Standard TaqManTM Assays (Applied Biosystems/ThermoFisher Scientific, Foster City, CA) were used to assess the expression of 93 genes selected based on their selectivity and sensitivity to important hepatic receptors known to be modulated by environmental chemicals; importance in human hepatocyte functionality; and hepatotoxicity. […]

Compound | AC50 | outcome
N=C(N)c1ccc(OCCCCCOc2ccc(C(=N)N)cc2)cc1 | 4.21 µM (active) | 
CN(C)CCOC(c1ccccc1)c1ccccc1 |  | inactive
CS(=O)(=O)c1ccc([C@@H](CC2CCCC2)C(=O)Nc2cnccn2)cc1Cl | 9.92 µM (active) | 
CCCCc1oc2ccccc2c1C(=O)c1cc(I)c(OCCN(CC)CC)c(I)c1 | 59.1 µM (active) | 
OCC(CO)(CBr)CBr |  | inactive
CCC(C)c1ccccc1O (stereo unspecified) |  | inactive
CN(Cc1cnc2nc(N)nc(N)c2n1)c1ccc(C(=O)N[C@@H](CCC(=O)O)C(=O)O)cc1 |  | inactive
CC(=O)Nc1ccc(O)cc1 |  | inactive
O=C1NS(=O)(=O)c2ccccc21 |  | inactive
CCCCC(CC)C(=O)O (stereo unspecified) |  | inactive
CCCCC=O |  | inactive
Cc1[nH]nc2c1N=C(c1ccccc1Cl)c1cc([N+](=O)[O-])ccc1N2 | 88.8 µM (active) | 
O=C(c1ccccc1)c1ccccc1 |  | inactive
CCCCCCCCCCCCCCC |  | inactive
CCCCCCCCCCCCOS(=O)(=O)O |  | inactive
O=C(CCCN1CCC(O)(c2ccc(Cl)cc2)CC1)c1ccc(F)cc1 | 75 µM (active) | 
